Assay outcomes as filed in PubChem.
The list is not random: actives were taken first. Their share in the collection is about 21%.
Gal4-VP16 FLuc – VP16 counterscreen qHTS for inhibitors of ROR gamma transcriptional activity. Drosophila S2 Gal4-VP16 UAS-luciferase, luminescence, 20 h. Potency, µM (doses to about 53.6 µM), inactives show at the top dose activity, negative = inhibition, actives largely listed as inhibitors. hit rate 3.5% among 310,000. AID 2546, 2010;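 note: Gal4-VP16 expression switched on by copper sulfate through the metallothionein promoter; potency is the fitted concentration of half-maximal effect; nearly all actives have a fitted effect of over 50% in size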
RORg inh – qHTS for inhibitors of ROR gamma transcriptional activity | Drosophila S2 Gal4-RORgamma UAS-luciferase reporter, 20 h | Potency, µM (titrated, usually from 53.6 µM), for inactives: at the top dose activity change, negative = inhibition, usual class: inhibitors | hit rate 5.4% among 310,000 | AID 2551, 2010; note: potency is the fitted concentration of half-maximal effect; nearly all actives have a fitted effect of over 60% in size
Target sequence (P51450 whole entry, looked up, the tested form may be a part): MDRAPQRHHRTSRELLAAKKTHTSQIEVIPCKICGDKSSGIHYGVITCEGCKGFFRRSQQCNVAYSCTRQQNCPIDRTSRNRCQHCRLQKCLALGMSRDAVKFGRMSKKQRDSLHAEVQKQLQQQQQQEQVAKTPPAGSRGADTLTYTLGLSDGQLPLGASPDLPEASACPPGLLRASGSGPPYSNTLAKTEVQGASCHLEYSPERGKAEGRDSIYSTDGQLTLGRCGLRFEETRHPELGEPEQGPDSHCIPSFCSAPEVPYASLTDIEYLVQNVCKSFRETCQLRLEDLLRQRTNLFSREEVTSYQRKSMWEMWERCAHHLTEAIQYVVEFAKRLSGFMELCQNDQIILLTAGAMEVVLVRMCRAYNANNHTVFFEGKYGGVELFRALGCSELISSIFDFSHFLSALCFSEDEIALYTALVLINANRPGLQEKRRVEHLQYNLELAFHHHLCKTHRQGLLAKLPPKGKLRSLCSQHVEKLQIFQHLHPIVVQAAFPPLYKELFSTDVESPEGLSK
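ROR gamma transcriptional activity was tracked as Gal4-UAS luciferase output in stably transfected Drosophila Schneider cells, with compound added 1 hr before 700 uM copper sulfate induction and a 20 hr ambient-temperature incubation.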
DT40 TDP1 CPT – qHTS for Inhibitors of human tyrosyl-DNA phosphodiesterase 1 (TDP1): qHTS in cells in presence of CPT; Potency, µM (titrated, usually from 46.2 µM), inactives show at the highest dose activity change, negative = growth inhibition, actives largely listed as inhibitors; hit rate 12% among 420,000; chicken DT40 Tdp1-/-;hTDP1 cells + 20 nM CPT, ATP luminescence, 48 h; AID 686979, 2013; note: potency is the fitted concentration of half-maximal effect; nearly all actives have a fitted effect of over 55% in size
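Chicken DT40 Tdp1-/- cells complemented with human TDP1, 400 cells/well, exposed to compounds plus 20 nM camptothecin for at least 48 h at 37 C; viability read as ATP content by CellTiter-Glo luminescence.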
TDP1 cell noCPT – qHTS for Inhibitors of human tyrosyl-DNA phosphodiesterase 1 (TDP1): qHTS in cells in absence of CPT; DT40 Tdp1-/- hTDP1 cells, no CPT, ATP luminescence, 48 h; Potency, µM (series often up to 46.2 µM), for inactives: top-dose activity change, negative = growth inhibition, hits mostly inhibitors; hit rate 15% among 420,000; note: potency is the fitted concentration of half-maximal effect; nearly all actives have a fitted effect of over 55% in size
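Cells were dispensed at 400 per well, compounds added by pin tool, plates incubated ≥48 hr at 37 °C, then CellTiter-Glo added for 30 min at room temperature before luminescence reading. Line: DT40 Tdp1-/- complemented with hTDP1; camptothecin omitted.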
IL1B secr inh – qHTS for Inhibitors of Inflammasome Signaling: IL-1-beta AlphaLISA Primary Screen. THP-1 LPS/ATP IL-1B secretion, AlphaLISA, 16 h; stronger effect = lower value. hit rate 4.7% among 360,000. activity change, % at 57.5 µM; in the data active = activity change below about -50%; inconclusive = mostly about -30% to -49%
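Secreted IL-1B measured by AlphaLISA bead assay after 16 h compound exposure of THP-1 cells; compounds (final up to 57.5 uM) added 1 h before LPS (250 ng/mL) and ATP (1.25 mM) stimulation; lower signal means less secretion.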
ELG1 repair inh – qHTS screen for small molecules that inhibit ELG1-dependent DNA repair in human embryonic kidney (HEK293T) cells expressing luciferase-tagged ELG1; hit rate 2.3% among 330,000; AID 504467, 2011; HEK293T ELG1-luciferase reporter, luminescence, 16 h; DNA damage induced by 5-fluorouridine; Potency, µM (highest dose often 46.1 µM), inactives show at the highest dose activity change, negative = inhibition, hits mostly inhibitors; note: potency is the fitted concentration of half-maximal effect; nearly all actives have a fitted effect of over 55% in size
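Luminescence from the luciferase reporter, measured 30 min after ONE-Glo reagent at room temperature, was the read-out. Beforehand, 2,000 cells per well were exposed for 16 hr at 37 °C to 5-fluorouridine together with compound or vehicle.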
An asterisk follows results filed as active; ? = inconclusive; / = not tested or not shown; [ ] = dose if it differs, or a comment. Unless noted, calls come from the whole dose curve; as a rule, active = well fitted curve in the direction sought with a large enough effect; inconclusive = small, poorly fitted or top-dose-only effect, or another doubt; inactive = no such curve, though single readings can be large; an effect the other way counts as inactive or inconclusive. % is set by controls: 0 for no effect and ±100 for the full control effect.

SMILES	Gal4-VP16 FLuc	RORg inh	DT40 TDP1 CPT	TDP1 cell noCPT	IL1B secr inh	ELG1 repair inh
CC[C@H](C)[C@@H]1NC(=O)[C@H]([C@@H](C)CC)NC(=O)[C@@H](CC(C)C)NC(=O)[C@H](Cc2ccccc2)NC(=O)[C@H](Cc2ccccc2)NC(=O)[C@@H]2CCCN2C(=O)[C@@H]2CCCN2C(=O)[C@H](C(C)C)NC(=O)[C@H](CC(C)C)NC1=O	/	/	6.51µM*	8.2µM*	-15.0	?
COC(=O)/C=C/C1c2ccccc2C(OC)C1C (stereo not drawn)	-2.6%[10 µM]	25.1%[10 µM]	/	/	/	/
COc1ccc(OC)c(CNC(=O)C2CCN(S(=O)(=O)c3cn(C)cn3)CC2)c1	/	/	-11.2%	2.4%	/	/
CCOC(=O)c1ccc(N2CCN(c3cc(C)ccc3C)CC2)c(NC(=O)Nc2ccccc2)c1	/	/	5.8µM*	2.91µM*	/	/
CC[C@H](C)[C@H](NC(=O)[C@H](CC(C)C)NC(=O)[C@H](CO)NC(=O)[C@H](CCC(=O)O)NC(=O)[C@H](CC(C)C)NC(=O)[C@H](Cc1ccc(O)cc1)NC(=O)[C@H](CCCCN)NC(=O)[C@H](CCCCN)NC(=O)[C@H](C)NC(=O)[C@H](CO)NC(=O)[C@H](CC(C)C)NC(=O)[C@H](CCC(N)=O)NC(=O)CNC(=O)[C@H](CC(C)C)NC(=O)[C@H](CC(C)C)NC(=O)[C@H](CCCNC(=N)N)NC(=O)[C@H](CO)NC(=O)[C@H](Cc1ccccc1)NC(=O)[C@H](CC(=O)O)NC(=O)[C@H](CO)NC(=O)[C@@H](NC(=O)[C@H](Cc1ccccc1)NC(=O)[C@@H](NC(=O)CNC(=O)[C@H](CC(=O)O)NC(=O)[C@H](C)NC(=O)[C@@H](N)Cc1cnc[nH]1)C(C)C)[C@@H](C)O)C(N)=O	5.2%	18.6%	/	/	/	/
O=C(N1CCN(c2ccc(F)cc2)CC1)C1(c2cccs2)CCOCC1	-6.6%	-8.4%	-22.4%	?	-12.9	7.5%
COC(=O)C/C=C\[C@@H](C)[C@@H](/C=N\O[C@@H](C)c1cn([C@H](CO)Cc2ccccc2)nn1)NS(=O)(=O)c1ccc(C)cc1	5.6%[10 µM]	-11.6%[10 µM]	/	/	/	/
O=C1CN(C(=O)c2ccc(Cl)c([N+](=O)[O-])c2)c2ccccc2N1	-11.1%	34.1%	-18.7%	-6.5%	-78.3*	1.8%
O=C(c1cccc(Cn2cccn2)c1)N1CCC(n2c(C3CCCO3)nc3cc(C(F)(F)F)ccc32)CC1 (stereo not drawn)	/	/	4.7%[9.04 µM]	-4.0%	/	/
O=C(Oc1ccccc1C(=O)Nc1ccccc1)c1ccc(Br)c([N+](=O)[O-])c1	?	15.5%	-20.7%	?	-73.1*	?
CCOc1ccc(NC(=O)CSc2nc(-c3ccccc3)c3cc(OCC)ccc3n2)cc1	/	/	14.6µM*	?	/	/
COc1cc(O)ccc1-c1nc2cc(C)ccn2c1Nc1ccccc1C	/	/	13µM*	25.9µM*	/	/
C=C1CCN(C(CC(C)C)C(=O)Nc2nc3ccc(Cl)cc3s2)S(=O)(=O)c2ccccc21 (stereo not drawn)	-2.5%	-13.5%	/	/	/	/
Cc1ccc(S(=O)(=O)Nc2ccc3c(c2)n(C)c(=O)n3C)c(C)c1	?	-28.0%	?	20.6µM*	38.0	?
OC(c1ccccc1)C(NCc1ccccc1)c1ccccc1 (stereo not drawn)	/	/	23.1µM*	23.1µM*	-22.6	/
COC(=O)C1=C(C(=O)OC)SC2(S1)C(C(=O)OC)=C(C(=O)OC)SC1=C2c2cc(C)ccc2NC1(C)C	?	4.47µM*	20.6µM*	14.6µM*	-20.6	-3.1%
COC(=O)[C@@]1(Cc2ccc(F)cc2)[C@H]2c3cc(C(=O)N(C)C)n(CCc4ccc(OC)c(Br)c4)c3C[C@H]2CN1C(=O)c1ccccc1	-0.1%	?	10.3µM*	9.2µM*	0.0	-7.7%
Cc1nc2cnc(N3CCNCC3)nc2n(CCC#N)c1=O	-7.6%	-1.7%	1.2%	8.7%	/	/
COc1ccc(Br)cc1-c1nc2c(c(=O)[nH]c(=O)n2Cc2ccccc2)n1C	?	-9.9%	8.0%	?	32.9	0.7%
CCC(=O)Nc1c(-c2ccc3ccccc3c2)nc2ccccn12	-3.9%	-7.0%	-5.7%	1.7%	-0.1	?
CCN(CC)CCNC(=O)c1ccc(-n2c(C)cc3c2CCCC3=O)cc1	-2.9%	-2.5%	-0.7%	-5.0%	16.1	?
C=CCNC(=O)/C(C#N)=C/c1ccccc1[N+](=O)[O-]	?	-17.4%	-19.4%	?	-62.0*	26.4%
COc1cccc(-c2cc3nc(NCCN4CCCC4)n(C)c(=O)c3s2)c1	/	/	?	23.1µM*	?	/
COc1ccccc1CNC(=S)Nc1cc(C)ccc1C	?	3.16µM*	-27.4%	?	-23.9	-16.0%
CC1CCc2sc(C(=O)Nc3ccc(C(N)=O)cc3)cc2C1 (stereo not drawn)	-10.6%	8.2%	4.9%	-5.2%	-70.3*	?
SMILES	Gal4-VP16 FLuc	RORg inh	DT40 TDP1 CPT	TDP1 cell noCPT	IL1B secr inh	ELG1 repair inh
COc1ccc(OC)c(-c2csc(NC(=O)C3=COCCO3)n2)c1	/	/	16.4µM*	18.4µM*	-12.2	1.3%
COCc1cc(=O)[nH]c(-c2ccccc2OC(F)(F)F)n1	3.5%	2.0%	7.4%	-5.7%	-29.7	-9.5%
CC(=NCc1ccccc1)c1ccc(O)cc1O	/	/	-0.7%	?	-16.2	/
CCC1=C2CC[C@H]3C(=O)N(CC)C(=O)[C@H]3[C@H]2[C@@]2(Cc3ccccc3)C(=NCC3CC3)OC(=O)N2C1=O	8.5%	4.9%	/	/	/	/
COc1ccc(N(Cc2ccccc2)S(=O)(=O)c2cccc(C(=O)NCC3CCCO3)c2)cc1 (stereo not drawn)	/	/	0.0%	-13.4%	-17.1	?
CCCCCOc1ccc(C(O)C(CN2CCOCC2)c2ccccc2)cc1 (stereo not drawn)	7.4%	25.2%	?	?	-61.8*	-21.1%
C/C(CCC12CC3CC(CC(C3)C1)C2)=N\NC(N)=S	4.47µM*	1.26µM*	14.6µM*	16.4µM*	-5.3	?
Cn1c(CNC(=O)CNC(=O)c2ccc(F)cc2)cc(=O)n(C)c1=O	-4.1%	3.0%	7.6%	-8.1%	-10.8	7.9%
NNc1nc(-c2ccccc2)cc(-c2ccccc2)n1	-9.0%	4.47µM*	16.4µM*	?	?	?
CC(=O)Nc1ccccc1-c1cccc2nccn12	/	/	-1.3%	-2.0%	-1.3	/
COc1cccc(-c2nc3ccc(C(=O)NC(C)Cc4cccnc4)cc3o2)c1 (stereo not drawn)	?	-9.4%	9.2µM*	?	?	?
COC(=O)[C@@]1(Cc2ccc(F)cc2)[C@H]2c3cc(C(=O)N(C)C)n(Cc4ccccc4)c3C[C@H]2CN1C(=O)c1ccccc1	1.0%	?	5.17µM*	20.6µM*	-21.9	-19.1%
Cc1ccc2onc(CNC(=O)NCc3ccccc3)c2c1	/	/	-28.2%	-1.7%	/	/
COc1cccc(C#Cc2ccc3c(c2)O[C@H](CN(C)S(=O)(=O)c2ccccc2F)[C@H](C)CN([C@H](C)CO)S3(=O)=O)c1	/	/	-30.0%	?	0.7	/
Fc1cccc(C2NN=C(c3ccccc3)S2)c1 (stereo not drawn)	?	?	-12.0%	-27.9%	10.6	?
CN(C)c1ccc(CNC(=O)C2(C)Cc3c(-c4ccc5c(c4)OCO5)ccnc3O2)cc1 (stereo not drawn)	/	/	4.61µM*	3.66µM*	0.0	/
COc1ccc(NC(=O)CCn2c(=O)c3cccn3c3ccccc32)cc1	4.2%	8.1%	?	?	56.9	?
N#Cc1ccccc1OCC(=O)Nc1cccc(S(=O)(=O)N2CCCC2)c1	/	/	16.4µM*	?	-3.0	-17.1%
O=C(Nc1c2ccccc2nc2ccccc12)C(Cl)(Cl)Cl	?	?	16.4µM*	23.1µM*	?	19.8%
